# Results as given in ChEMBL document CHEMBL1201862, “PubChem BioAssay data set” (2004).
# “And” between values parts separate entries of the source, which are not always exact repeats. Equal values may be shown once. About 2,100 (0.53%) of roughly 400,000 compounds were called active. About 14% were inconclusive and are not listed. This is one part of a sample in which actives are shown more often than they occur. No rule for the calls is given here.
# Biological target: Ataxin-2 (Homo sapiens) (UniProt Q99700)
# Experiment: qHTS for Inhibitors of ATXN expression.
# Format: functional
# Chain of Ataxin-2 (Homo sapiens) (Q99700 whole entry): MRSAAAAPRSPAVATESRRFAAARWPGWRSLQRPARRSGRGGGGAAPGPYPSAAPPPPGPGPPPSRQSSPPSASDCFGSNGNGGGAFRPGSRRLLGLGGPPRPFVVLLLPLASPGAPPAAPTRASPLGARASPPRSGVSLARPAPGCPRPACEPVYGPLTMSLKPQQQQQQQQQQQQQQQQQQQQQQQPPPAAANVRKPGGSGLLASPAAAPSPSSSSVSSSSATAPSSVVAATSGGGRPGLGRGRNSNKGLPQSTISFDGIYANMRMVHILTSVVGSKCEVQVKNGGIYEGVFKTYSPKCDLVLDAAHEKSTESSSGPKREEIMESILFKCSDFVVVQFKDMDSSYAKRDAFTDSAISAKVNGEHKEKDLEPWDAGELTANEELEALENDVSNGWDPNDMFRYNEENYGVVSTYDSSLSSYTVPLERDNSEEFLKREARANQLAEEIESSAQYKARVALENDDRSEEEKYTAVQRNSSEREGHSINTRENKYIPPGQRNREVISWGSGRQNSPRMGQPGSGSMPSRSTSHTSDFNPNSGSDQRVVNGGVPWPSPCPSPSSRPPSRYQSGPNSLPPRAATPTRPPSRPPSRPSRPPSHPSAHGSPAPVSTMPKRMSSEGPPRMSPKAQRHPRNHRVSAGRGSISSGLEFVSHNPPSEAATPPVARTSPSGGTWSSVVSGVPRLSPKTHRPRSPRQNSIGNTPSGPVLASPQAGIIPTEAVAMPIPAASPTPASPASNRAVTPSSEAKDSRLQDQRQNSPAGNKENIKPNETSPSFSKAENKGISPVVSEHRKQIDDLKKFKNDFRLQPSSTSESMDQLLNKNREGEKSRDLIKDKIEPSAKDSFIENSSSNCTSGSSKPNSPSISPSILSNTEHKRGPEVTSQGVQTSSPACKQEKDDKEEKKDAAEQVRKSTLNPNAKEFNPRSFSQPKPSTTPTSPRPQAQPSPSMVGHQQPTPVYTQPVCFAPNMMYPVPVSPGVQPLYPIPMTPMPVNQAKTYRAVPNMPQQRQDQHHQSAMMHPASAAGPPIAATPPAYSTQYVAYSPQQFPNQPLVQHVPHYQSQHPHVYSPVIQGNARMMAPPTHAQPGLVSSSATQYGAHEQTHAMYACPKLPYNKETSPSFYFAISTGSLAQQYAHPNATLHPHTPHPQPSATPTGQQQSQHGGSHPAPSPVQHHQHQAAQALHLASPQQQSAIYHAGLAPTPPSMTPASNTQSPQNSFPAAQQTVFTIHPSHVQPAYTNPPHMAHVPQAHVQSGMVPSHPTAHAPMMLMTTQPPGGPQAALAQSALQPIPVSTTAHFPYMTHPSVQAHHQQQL
row,Compound,Potency
1,CC(C)(C)C(=O)NC(=S)NNC(=O)c1sc2ccccc2c1Cl,31.6 µM (active)
2,CCN(CC)c1ccc2cc(-c3nc(-c4ccc(OC)cc4)cs3)c(=O)oc2c1,inactive
3,Cc1nc(Sc2ccc(Cl)cc2)c(C#N)c(C)c1[N+](=O)[O-],inactive
4,CC(C)(C)c1ccc(C(=O)O/N=C(\N)Cc2cccs2)cc1,31.6 µM (active)
5,NC(=O)c1nsc(C(=O)N(c2ccccc2)C(C(=O)NCC2CCCO2)c2ccc3ncccc3c2)c1N (stereo not given),inactive
6,COc1ccc(/C=C/C(=O)C2C(=O)C=C(C)OC2=O)cc1O (stereo not given),inactive
7,CC(C)(C)OC(=O)NCC(=O)Oc1cc2oc(=O)cc(-c3ccccc3)c2cc1Cl,inactive
8,Cc1ccc2nc(N3CCN(C(=O)CCCC(=O)O)CC3)nc(-c3ccccc3)c2c1,inactive
9,CC(=O)Oc1c(Cl)cc(Cl)cc1/C=C/c1ccc2ccccc2n1,inactive
10,O=C(Nc1ccc(Cl)cn1)c1ccccc1SCc1ccccc1,inactive
11,CCOC(=O)c1c(NC(=O)C(NCCN(C)C)c2ccccc2)sc2c1CCCC2 (stereo not given),39.8 µM (active)
12,COc1ccc(OC)c(/C=N/NC(=O)CNC(=O)c2ccc(S(=O)(=O)N3CCOCC3)cc2)c1,inactive
13,O=C(CCCCCn1c(=S)[nH]c2ccc(N3CCOCC3)cc2c1=O)NC1CCN(Cc2ccccc2)CC1,inactive
14,CCc1ccc(CN2CCN(c3ncccn3)CC2)cc1,inactive
15,COc1cc(Cl)cc(/C=N/NC(N)=O)c1O,inactive
16,COc1ccc(-c2csc(NC(=O)CSc3nnnn3C)n2)c(OC)c1,inactive
17,O=C(CCC1CCCCC1)Nc1nncs1,inactive
18,CCN(CC(O)CON=C1c2ccccc2-c2ccccc21)S(=O)(=O)c1ccc(Cl)cc1 (stereo not given),17.8 µM (active)
19,Cc1ccc(S(=O)(=O)Nc2cccc(N(C)S(C)(=O)=O)c2)cc1[N+](=O)[O-],inactive
20,O=C(O)COc1ccccc1/C=N/Nc1ccc(S(=O)(=O)Nc2ccc(Cl)cc2)cc1[N+](=O)[O-],inactive
21,Cc1ccc(C(=O)Nc2nc(C(N)Cc3ccc(C(F)(F)F)cc3)cs2)cc1 (stereo not given),39.8 µM (active)
22,O=C(NC(=O)c1c(F)cccc1F)O/N=C1\CCCc2occc21,inactive
23,Cc1c(N(C)S(=O)(=O)c2cc(C(=O)NCC3CCCO3)ccc2Cl)c(=O)n(-c2ccccc2)n1C (stereo not given),inactive
24,Cc1cccc(C)c1NC(=O)CN1C(=O)COc2ccccc21,inactive
25,COc1cc(-c2nc3ccccn3c2/N=C/c2cccc(OC)c2O)ccc1O,inactive
26,COc1ccc(C(=O)c2sc3nc(C)cc(-c4cccs4)c3c2N)cc1OC,inactive
27,CCc1ccc(OCCn2c(C3CC(=O)N(Cc4ccc(F)cc4)C3)nc3ccccc32)cc1 (stereo not given),39.8 µM (active)

row,Compound,Potency
1,COc1cccc(Nc2nc(N)c([N+](=O)[O-])c(NCc3ccccc3)n2)c1,31.6 µM (active)
2,Cc1nc(-c2ccccc2)sc1-c1ccnn1C,inactive
3,CN1/C(=C/C(=O)c2nc(S(C)(=O)=O)ncc2Cl)C(C)(C)c2ccccc21,31.6 µM (active)
4,O=S(=O)(CCSc1nc2ccccc2o1)c1nc2ccccc2s1,15.8 µM (active)
5,NC(=S)N/N=C1\CCOc2ccc(Cl)cc21,22.4 µM (active)
6,N=c1oc2cc(O)ccc2cc1C(=O)Nc1ccc(Cl)cc1,inactive
7,CCn1nc(NC(=O)COC)c2cc3cc(C)ccc3nc21,inactive
8,O=C(CCCSc1nc(O)c2ccccc2n1)c1ccccc1,inactive
9,CN1CCN(C2=C(Cl)C(=O)c3ccccc3C2=O)CC1,16.8 µM (active)
10,CCN1C(=O)c2cccc3c(S(=O)(=O)NC(Cc4ccccc4)C(=O)O)ccc1c23 (stereo not given),inactive
11,Cc1ccc(-n2c(=O)c(C#N)cc3c(=O)n4ccccc4nc32)cc1,inactive
12,O=C(O)c1ccc(CNCc2ccccc2F)cc1,inactive
13,O=S(=O)(c1ccc(Cl)c(C(F)(F)F)c1)N1CCN(c2ccccn2)CC1,inactive
14,O=C1OCCN1C(=O)[C@H]1[C@H](c2ccc(Cl)cc2)C(c2ccc(F)cc2)=NN1c1ccc(Br)cc1,inactive
15,O=C(OC1C2CCC1C1CN(CCc3ccccc3)CC12)c1ccccc1 (stereo not given),31.6 µM (active)
16,CN1CCN(Cc2nc3ccccc3c(=O)n2Cc2nc(-c3ccc4ccccc4c3)cs2)CC1,39.8 µM (active) and 25.1 µM (active)
17,COc1ccc(NC(=O)CSc2nnc3n2CCCCC3)cc1,inactive
18,C[C@]12CCCC[C@@H]1CC[C@@H]1[C@@H]2CC[C@@]2(C)[C@H]1CC[C@@]2(O)CNCCO,inactive
19,CC(=O)c1sc(NC(=O)CN2C(=O)C3CCCCC3C2=O)nc1-c1ccccc1 (stereo not given),inactive
20,COc1ccc(-c2cn3nc(SCC(=O)NCC4CCCO4)ccc3n2)cc1 (stereo not given),inactive
21,C/C(=N\NC(=O)c1nc2ccccn2c1C)c1ccco1,inactive
22,CCOC(=O)c1c(-c2ccc(Cl)cc2)csc1NC(=O)CNCc1ccco1,inactive
23,N=c1n(CC(=O)c2ccc(Br)cc2)c2ccccc2n1Cc1ccccc1,31.6 µM (active)
24,Cn1c2ccccc2c(=O)c2c(=O)n(C3CCCCCC3)c(C3CCCCC3)nc21,inactive
25,Fc1ccc(-c2cc(C(F)(F)C(F)F)n[nH]2)cc1,inactive
26,N=c1c(S(=O)(=O)c2ccc(Cl)cc2)cc2c(=O)n3ccccc3nc2n1Cc1ccco1,inactive
27,COc1ccc(OC(C)C(=O)N(C)Cc2nc(-c3ccc(C)cc3)no2)cc1 (stereo not given),inactive

row,Compound,Potency
1,Cc1noc(C)c1COC(=O)c1cc(S(=O)(=O)N2CCOCC2)ccc1F,inactive
2,CCCCCCc1cc2cc(S(=O)(=O)c3ccc(F)c(Cl)c3)c(=O)oc2cc1O,inactive
3,COCCNC(=O)/C(C#N)=C/c1c(N2CCN(C)CC2)nc2c(C)cccn2c1=O,inactive
4,CCOC(=O)C1=C(NC(=O)c2cc(S(=O)(=O)N3CCOCC3)ccc2C)Nc2ccccc2N=C1CC,inactive
5,COc1ccc(-c2cc(-c3cccs3)c(C#N)c(SCC(=O)NCc3ccccc3OC)n2)cc1,35.5 µM (active)
6,O=C(COC(=O)c1ccc2[nH]c3c(c2c1)CCCC3)NC1CCS(=O)(=O)C1 (stereo not given),inactive
7,Cc1ccc(-c2cc(C(=O)Nc3ccccn3)c3ccccc3n2)o1,inactive
8,Cn1c2ccccc2c(=O)c2ccc(Cl)cc21,inactive
9,CCOC(=O)C1CCN(S(=O)(=O)c2cc3c(cc2C)NC(=O)CO3)CC1,inactive
10,CCN(CC)S(=O)(=O)c1ccc(N2CCCC2)c(NS(=O)(=O)c2cccs2)c1,inactive
11,C#Cc1ccc(CN2CCC(Oc3cc(C(=O)NC4CC4)ccc3OC)CC2)cc1,inactive
12,O=C(OCc1cn([C@H]2CN(CC3CCCCC3)[C@@H](c3ccc(Cl)cc3)C[C@@H]2O)nn1)c1ccccc1,35.5 µM (active)
13,COc1cccc2[nH]c3c(O)ncnc3c12,inactive
14,CCCCNC(=O)NNc1nc(Cl)cc(C)c1C#N,inactive
15,COc1cc(/C=N/NC(=O)CCC(=O)Nc2ccc(F)cc2)ccc1O,inactive
16,Cc1cccc(NC(=O)CSc2nc3ccc(NC(=O)c4ccco4)cc3s2)c1,39.8 µM (active)
17,COc1ccc(OCC(O)Cn2c(=N)n(Cc3ccccc3)c3ccccc32)cc1 (stereo not given),35.5 µM (active)
18,COc1cccc(CN2CC(C(=O)N3CCSCC3)CCC2=O)c1 (stereo not given),inactive
19,CCOc1ccc2nc(NCCNC(=O)c3cc(OC)c(OC)c(OC)c3)c(C#N)cc2c1,inactive
20,COCCCn1c(C(=O)N2CC(C)OC(C)C2)cc2c(=O)n3ccccc3nc21 (stereo not given),inactive
21,Cc1nnc(N2CCCC(C(=O)Nc3cc(F)ccc3F)C2)c2nn(-c3ccccc3)c(C)c12 (stereo not given),35.5 µM (active)
22,Cc1cc(O)cc2c1C(=O)/C(=C/c1ccco1)O2,inactive
23,COc1cccc2c1c(NC(=O)c1cc(C)on1)nn2C,inactive
24,O=[N+]([O-])c1ccccc1Oc1ncccc1[N+](=O)[O-],8.91 µM (active)
25,Cc1c(CCC(=O)NCCCN2CCCC2=O)c(=O)oc2cc(O)ccc12,inactive
26,COC(=O)C(=C/C(C)=C/c1cccnc1)C(=O)OC,22.4 µM (active)
27,O=C(OCCC12CC3CC(CC(C3)C1)C2)c1ccc(NCc2cc(O)ccc2O)cc1,10 µM (active)

row,Compound,Potency
1,Cc1ccc(/C(=N/Nc2nc3ccccc3s2)C2=C(O)c3ccccc3C2=O)cc1,inactive
2,COc1ccc(-c2cc(CNC(=O)CCl)on2)cc1,15.8 µM (active)
3,CCN(CC)S(=O)(=O)c1ccc2c(c1)N(CC(=O)N1CCN(c3cccc(C)c3)C(C)C1)C(=O)CO2 (stereo not given),35.5 µM (active)
4,Cc1ccc2nc(Cl)c(C#N)cc2c1,inactive
5,COc1ccc(Nc2cc(C(=O)NCCCN(C)Cc3ccccc3)c3ccccc3n2)c(OC)c1,14.1 µM (active)
6,COC(=O)C1=C(C)N(Cc2ccccc2)C(NCc2ccc(OC)cc2)=N[C@H]1c1cccc(F)c1,35.5 µM (active)
7,C(=C\c1nccc2c1[nH]c1ccccc12)/c1ccccc1,inactive
8,COc1ccccc1N1CCN(C(=O)C2CCN(S(=O)(=O)c3ccccc3F)CC2)CC1,inactive
9,CCN1CCSc2ccc(C(=O)NCc3ccccc3F)cc21,inactive
10,Clc1ccc2c(N/N=C/c3cccc(Br)c3)ccnc2c1,25.1 µM (active)
11,CCOC(=O)C1=C(COc2ccccc2)NC(=O)NC1c1ccc2ccccc2c1 (stereo not given),35.5 µM (active)
12,CC(C)(C)c1ccc(OCCCC(=O)Nc2cccc(S(=O)(=O)N3CCOCC3)c2)cc1,28.2 µM (active)
13,CCC(C)n1c(=N)c(C#N)cc2c(=O)n3cccc(C)c3nc21 (stereo not given),inactive
14,O=C(O)c1ccc(/N=c2\oc3cc(O)ccc3cc2C(=O)NCc2ccccc2)cc1,inactive
15,CCOC(=O)C1=NOC2(C1)C(=O)Nc1ccc(OC(F)(F)F)cc12 (stereo not given),39.8 µM (active)
16,COc1ccc(CCn2c(=S)[nH]c3cc(C(=O)N4CCOCC4)ccc3c2=O)cc1OC,inactive
17,CCOc1ccccc1C1C(C(=O)OC)=CN(C)C=C1C(=O)OC,inactive
18,CN(C)CCCN(C(=O)/C=C/c1cccs1)c1nc2ccc(F)cc2s1,39.8 µM (active)
19,Cc1ccccc1NC(=O)COc1ccc(Br)cc1C,inactive
20,CCCCCCCN(c1ccccc1)[C@@H]1C[C@H]2CCCC(=O)N3CC[C@@H](C1)[C@@H]23,35.5 µM (active)
21,Cn1c(=O)c2nc(NCc3ccccc3)cnc2n(C)c1=O,inactive
22,COc1ccc2oc(=O)c(-c3nnc(N)s3)cc2c1,inactive
23,CN(C)/C=N/c1c(Br)cc(Br)c2nonc12,inactive
24,Cc1ccc(/C=C(\NC(=O)c2ccc(C)cc2)c2n[nH]c(S)n2)cc1,25.1 µM (active)
